Test in all cases: NCI-60 one-dose screen, 48 h (100 = growth as untreated, 0 = no growth, -100 = all killed)
Holding throughout (conditions): 10 µM unless noted

Test [1] has as its system T-47D breast.
Test [2] has as its system BT-549 breast.
Test [3] concerns MDA-MB-435 melanoma.
Test [4] concerns SW-620 colon.
The subject of test [5] is MCF7 breast.
For test [6], the system named is HCT-116 colon.
Test [7] deals with HCC-2998 colon.
Test [8] deals with KM12 colon.

The structures appear in SMILES notation. About 83,000 compounds went through this panel and 20% of them were active in at least one assay; those are over-represented in the sample as a whole.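 Step 1: grow cells in 96-well plates. Step 2: add test compound at a single concentration. Step 3: incubate 48 h. Step 4: record percent growth.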 Values without a mark were called inactive. Activity calls are given as the source filed them. How the source made its calls: active means growth percent below 10; inactive means the rest.

Consider `CC1(C)CC[C@]2(CO)CC[C@]3(C)[C@H](CC[C@@H]4[C@@]5(C)CCCNC(C)(C)[C@@H]5CC[C@]43C)[C@H]2[C@H]1O`, for which the growth in test [1] is 88.8%; in test [2], 89.3%; in test [3] it was 82.7%; in test [4] it was 54.2%; in test [5] it was 55.2%; in test [6] it was 50.2%. The growth was 38.2% in test [7] and 77.9% in test [8].
For the molecule `Cc1ccc(/C=C/C(=O)c2cccc(OCCCOc3cccc(C(=O)/C=C/c4ccc(C)cc4)c3)c2)cc1`, the growth in test [1] was 58.4%; in test [2] it was 79.7%; in test [3], 89.3%; in test [4], 68.1%; in test [5], 2.54% (active); in test [6] it was 18.3%. Also, the growth in test [7] is 66.3%; in test [8], 78.8%.
On to `CCOC(=O)c1[nH]c2c(c1C)-c1[nH]c(=O)c(S(=O)(=O)c3ccccc3)cc1SC2`, for which the growth was 1.66% [100 µM] (active) in test [1]; 32.7% [100 µM] in test [2]; 24.2% [100 µM] in test [3]; 49.1% [100 µM] in test [4]; 28.2% [100 µM] in test [5]; 24.9% [100 µM] in test [6]. For the same molecule, the growth in test [7] is 75.1% [100 µM]; in test [8], 28.1% [100 µM].
As for `COc1ccc(/C(C)=C(\c2ccc(Cl)cc2)c2ccc(OCCN3CCCCC3)cc2)cc1`, the growth was 48.1% in test [1]; 73.1% in test [2]; 58% in test [3]; 24.5% in test [4]; 20.3% in test [5]; 31.9% in test [6]. Moreover, the figures for the growth in test [7] and in test [8] were 91.3% and 25.7%, respectively.
As to `C#CCOc1cccc(-c2ncnc3cc(NC(=O)C=C)ccc23)c1`, the growth in test [1] is 37.6%; in test [2], 43.5%; in test [3] it was 30%; in test [4] it was 21.4%; in test [5], 13.5%; in test [6] it was 27.2%. Also, the growth in test [7] was 91.5%; in test [8], 31.1%.
For `COc1ccc(Cn2cc(C(=O)N=Nc3c(O)[nH]c4c(C)cccc34)nn2)cc1`, the growth in test [1] is 81%; in test [2] it was 103%; in test [3], 82%; in test [4], 57.5%; in test [5], 84.9%; in test [6], 7.11% (active). Further, the growth in test [7] was 101%; in test [8], 95.6%.
With `CSc1nc(C)c([N+](=O)[O-])c(N)n1`, the growth in test [1] was 107%; in test [2], 98.9%; in test [3] it was 107%; in test [4] it was 104%; in test [5], 94.3%; in test [6], 91.1%. Besides, the growth is 114% in test [7] and 99.5% in test [8].
Regarding `Oc1c(CN2CCCC2)cc(CSCc2ccccc2)c2cccnc12`, the growth in test [1] was -3.02% (active); in test [2], 28.5%; in test [3], 21.2%; in test [4] it was 13.6%; in test [5], 8.46% (active); in test [6], 7.5% (active). Further, the growth in test [7] is 34.8%; in test [8], 20.1%.
`NNCCc1ccc(NC(=O)CCCc2ccc(C(=O)Nc3ccccc3N)cc2)cc1`: the growth in test [1] is 28.7%; in test [2], 71%; in test [3], 71.1%; in test [4] it was 57.5%; in test [5] it was 57.8%; in test [6], 41.6%. Also, the growth in test [7] is 92.4%; in test [8], 81.5%.
Take `Nc1nc(NC(=O)Nc2ccc(C(=O)O)cc2)nn1-c1ccc(S(N)(=O)=O)cc1`: the growth was 102% in test [1]; 91.3% in test [2]; 98.2% in test [3]; 87.7% in test [4]; 98.7% in test [5]; 95.4% in test [6]. Besides, the growth was 107% in test [7] and 89.6% in test [8].
Consider `C/C(=N\O)c1ccc(NC(=O)CSc2nnc(-c3cc(-c4ccc(S(N)(=O)=O)cc4)nc4ccccc34)n2-c2ccccc2)cc1`, for which the growth in test [1] is 36.6%; in test [2], 67.9%; in test [3], 69.5%; in test [4], 74.7%; in test [5] it was 44.6%; in test [6] it was 53.2%. In addition, the figures for the growth in test [7] and in test [8] were 87.5% and 65%, respectively.
On to `COc1ccc(-c2nn(-c3ccccc3)cc2/C=C/C(=O)NNC(=O)Nc2ccc(C)cc2)cc1`, for which the growth in test [1] is 92.3%; in test [2], 114%; in test [3], 99.9%; in test [4], 95.1%; in test [5], 91.9%; in test [6] it was 77.7%. The growth was 96.7% in test [7] and 101% in test [8].
In the case of `CC1(C)N=C(N)N=C(N)N1c1cccc(CCc2ccccc2)c1`, the growth in test [1] was 37.7%; in test [2] it was 42.4%; in test [3], 47.5%; in test [4], 27.4%; in test [5] it was 23.8%; in test [6] it was 19.8%. Moreover, the growth is 2.34% (active) in test [7] and 21.9% in test [8].
Regarding `O=C(O)[C@@H](Cc1ccc2ccccc2c1)NC(=O)n1c2ccccc2c2ccccc21`, the growth in test [1] was 70.7%; in test [2] it was 11.3%; in test [3] it was -53% (active); in test [4], 27.3%; in test [5] it was 17.1%; in test [6], 9.76% (active). Further, the results for the growth in test [7] and in test [8] were 21.4% and 18.5%, respectively.

These data come from PubChem BioAssay (NCI).
